Source: PubChem BioAssay (National Center for Advancing Translational Sciences (NCATS))
CHX counter: affects cycloheximide protein synthesis inhibition readout, counter-screen; cell reporter, cycloheximide protein synthesis inhibition counterscreen; AID 2314; hit rate 12% among 300,000; max response, %; in the data active = max response mostly above about 13%, no sharp cut-off; inactive = mostly below about 14%; note: read at 38.3 µM for the half of the compounds with a filed dose; 0% is about no effect
Shiga toxin inh: inhibitors of Shiga toxin in Vero cells; Vero cells, Shiga toxin protein synthesis inhibition reporter; inhibition, % at 38.7 µM; hit rate 9.2% among 290,000; AID 2315; in the data active = inhibition mostly above about 28%, no sharp cut-off; inactive = mostly below about 43%; note: 0% is about no effect
Pf growth 48h: P. falciparum growth inhibition at 48 hours (one generation); hit rate 5.9% among 310,000; Potency, µM (doses to about 28.7 µM), without a hit: at the top dose activity change, negative = inhibition, hits mostly inhibitors; AID 504832; P. falciparum luciferase growth in erythrocytes, 48 h; note: potency is the fitted concentration of half-maximal effect; % is set by controls: 0 for no effect and ±100 for the full control effect
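Parasite viability was followed by luminescence of a genomically integrated firefly luciferase. Cultures held 0.1% parasitemia at 2% hematocrit (final), incubated under 5% CO2 at 37 C.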
Pf growth 96h: P. falciparum growth inhibition at 96 hours; P. falciparum luciferase reporter growth, 96 h; Potency, µM (top dose mostly 28.7 µM), without a hit: top-dose activity change, negative = inhibition, actives largely listed as inhibitors; hit rate 6.9% among 320,000; AID 504834; note: potency is the fitted concentration of half-maximal effect; % is set by controls: 0 for no effect and ±100 for the full control effect
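Readout is luminescence from an integrated firefly luciferase in P. falciparum. Red cells, 2% hematocrit and 0.05% parasitemia final, were cultured with compound through two parasite generations (96 hours) at 37 C, 5% CO2.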
NS1 inh: blocks influenza NS1 protein function; hit rate 0.4% among 270,000; Potency, µM (highest dose often 46.1 µM), for the others: at the highest dose activity, positive = more growth; AID 2326; calls by dose curve; note: potency is the fitted concentration of half-maximal effect; actives are rising curves; nearly all actives have a fitted effect of over 50% in size
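OD600 was taken as the measure of yeast growth restored by compound in an NS1-expressing S. cerevisiae strain. Cells had been washed out of glucose medium and diluted 1:100 into galactose -URA medium, pH 6.0.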
NS1 inh valid: validation of influenza NS1 protein function inhibitors; 1,400 tested, under 10 active; influenza NS1 function cell assay, 15-point titration; shares compounds with NS1 inh; activity change, negative = inhibition, % at 32.9 µM; calls by dose curve; note: 0% is about no effect
Numbers without * were called inactive; ? = inconclusive; · = no result given; [ ] = another dose, or the depositor's remark. An excerpt weighted towards active compounds, which were near 21% of everything screened. Unless noted, calls come from the whole dose curve; as a rule, active = well fitted inhibition curve with a large enough effect; inconclusive = small, poorly fitted or top-dose-only effect, or another doubt; inactive = no such curve, though single readings can be large or run the other way.

SMILES	CHX counter	Shiga toxin inh	Pf growth 48h	Pf growth 96h	NS1 inh	NS1 inh valid
CS(=O)(=O)N1CCc2cc(C(=O)Nc3cccc([N+](=O)[O-])c3)ccc21	10	·	16%	?	3%	·
Cc1cc(C)nc(Nc2ncc(O)n2-c2ccccc2)n1	1	-17	41%	?	-8%	·
O=C(CNC(=O)c1ccc(Cl)cc1)NCc1ccccn1	·	·	9%	-3%	·	·
COc1cc(/C=N\Nc2nc3ccccc3[nH]2)cc(OC)c1OC	34*	76	0.17µM*	?	2.8µM*	-9
O=C(CSc1nc2ccccc2c(=O)n1-c1ccc(F)cc1)Nc1ccc(C(=O)O)cc1	-2	-17	-20%	-12%	14µM*	?
CCn1c2ccccc2c2cc(N=C3SC(CC(=O)Nc4ccccc4OC)C(=O)N3C)ccc21 (configuration not stated)	-3	-21	?	?	4µM*	-25
N#CCCn1nnc2ccccc21	3	-17	39%	?	-5%	·
CN(Cc1ccccc1)C(=O)c1[nH]cnc1C(=O)NCC(=O)OCc1ccccc1	-1	-3	27%	80%	-12%	·
C=CCn1c(SCC(=O)N(CC)CC)nc(O)cc1=O	-2	-21	10%	-20%	2.5µM*	1
CC1=C/C(=N/O)C([C@H]2C=C(C)CC(C)(C)[C@@H]2O)C(C)(C)C1 (some centres not stated)	·	·	·	·	-3%	·
CSc1ccc(C(c2c(C)[nH][nH]c2=O)c2c(C)[nH][nH]c2=O)cc1	-1	-4	-22%	?	3.2µM*	?
O=C(Nc1ccc(O)c(-c2nc3ccccc3o2)c1)C1(c2ccc([N+](=O)[O-])cc2)CCCC1	2	-25	7.4µM*	?	8.9µM*	-17
CC(=O)c1cccc(S(=O)(=O)N2CCN(c3nc4cc(C)cc(C)c4cc3C#N)CC2)c1	-7	-13	?	-24%	10µM*	0
COc1ccccc1Nc1nn2c(=O)c3ccc(C(=O)N4CCC(C)CC4)cc3nc2s1	-8	-12	?	-15%	?	?
O=C1c2ccccc2C(=O)C1C1=Nc2ccccc2NC(c2ccccc2)C1 (configuration not stated)	5	-12	-1%	-3%	1%	·
C=CCOc1c(Br)cc(CNc2ccc(NC(=O)CCC)cc2)cc1OCC	3	12	50%	61%	-26%	·
Cc1cccc(C)c1-n1c(C)cc(/C=N\Nc2ccc([N+](=O)[O-])cn2)c1C	28*	67*	·	-51%	13µM*	-35
COc1ccc(N2C(N)=C(C#N)C(c3cccnc3)C3=C2CC(C)(C)CC3=O)cc1 (configuration not stated)	1	-2	?	-17%	?	-14
Cc1nn(C)cc1/C=N\NC(=O)c1csc2c1CCCC2	65*	65*	-11%	0%	?	2
Cc1c(C)c(C)c(C(=O)CCc2cccc(NC(=O)CCC(=O)O)c2)c(C)c1C	1	-5	·	6%	4%	·
CCC1SC(CC)C(=O)N(CC(=O)NCc2ccc(F)cc2)C1=O (configuration not stated)	-4	-11	8%	8%	·	·
CCn1c2ccccc2c2cc(NC(C)=O)ccc21	-2	-13	·	-8%	-73%	·
CN(Cc1ccccc1)c1nc(CN2CCOCC2)nc2scc(-c3ccccc3)c12	-2	-14	?	?	-47%	·
CCN(C(=O)COC(=O)c1ccc(=O)n(Cc2ccccc2)n1)C1CCS(=O)(=O)C1 (configuration not stated)	·	·	7%	30%	·	·
Cc1cc(Cl)ccc1OC(C)C(=O)N1CCCN(C(=O)C(C)Oc2ccc(Cl)cc2C)CC1 (configuration not stated)	-2	-21	?	?	14%	·
SMILES	CHX counter	Shiga toxin inh	Pf growth 48h	Pf growth 96h	NS1 inh	NS1 inh valid
CN(C)CCN=Cc1c(O)n(-c2cccc3ccccc23)c(=O)[nH]c1=O	6	19	-3%	10µM*	?	7
O=C(CCc1nc2ccccc2c(=O)[nH]1)N1CCN(S(=O)(=O)c2ccc(Cl)c(C(F)(F)F)c2)CC1	·	·	?	-1%	·	·
CCOc1[nH]n(-c2ccccc2)c(=O)c1C=NCC(=O)OC	-1	-12	?	-164%	·	·
COC(=O)c1cc(C(=O)OC)cc(N2C(=O)CC(NNC(=O)c3ccc(C)cc3)C2=O)c1 (configuration not stated)	11	18	-3%	?	7.1µM*	12
O=C1CSCN1c1cc(Cl)ccc1Cl	2	-3	22%	-3%	?	9
NNC(=O)c1ccc(COc2ccc(Br)cc2)o1	6	-7	10%[0.00184 µM]	9%	0%	·
Cc1ccc(/C=N/NC(=O)Cc2cccn2C)s1	49*	58*	90%	-25%	2.8µM*	11
Cc1ccc(N(CC(=O)NCc2ccccc2)C(=O)CCC(=O)Nc2ccccn2)cc1C	-1	-12	0%	-3%	-16%	·
NC(Cc1cc(O)c(O)cc1O)C(=O)O (configuration not stated)	·	·	0%	15%	8.9µM*	-14
Cc1ccc(-n2c(SCC(=O)NNC(=S)Nc3ccccc3)nc3ccccc3c2=O)cc1	3	-3	-7%	4%	4.5µM*	-26
COc1cc(CCC(=O)Nc2ccc(C)c(S(=O)(=O)N(C)C)c2)cc(OC)c1OC	-3	-5	?	?	-5%	·
COc1cccc(C(C)NC(=O)Nc2cccc(C(F)(F)F)c2)c1 (configuration not stated)	-2	-12	?	53%	?	?
CC(=O)c1ccc(NC(=O)C(C)OC(=O)c2ccc(NS(=O)(=O)c3ccc(F)c(F)c3)cc2)cc1 (configuration not stated)	10	-6	-14%	?	11µM*	16
CC1CCCC(C)N1C(=O)CSc1nnc(COc2ccc(F)cc2)o1 (configuration not stated)	-3	15	-19%	6%	-4%	·
COC(=O)CN1C(=S)N(Cc2ccccc2)C(=O)C1CC(=O)Nc1ccc(Br)cc1 (configuration not stated)	-2	-22	15µM*	?	11µM*	-31
CCOC(=O)C(C)n1cnc2c(nnn2Cc2ccc(C)cc2)c1=O (configuration not stated)	8	-16	-7%	5%	4%	·
COC(=O)CNC(=O)C1Cc2ccccc2CN1S(=O)(=O)c1ccc(F)cc1 (configuration not stated)	-3	23	-11%[0.00184 µM]	-7%	1%	·
CCCOc1ccc(NC(=O)CC2C(=O)N(Cc3ccccc3)C(=S)N2Cc2cccs2)cc1 (configuration not stated)	22*	57	?	?	3.5µM*	-12
O=C(Cc1ccc(Cl)cc1)Nc1ncccn1	-2	-2	12%	8%	5%	·
O=C(CN1C(=O)/C(=C\C=C\c2ccccc2)SC1=S)Nc1ccc(F)cc1	4	-4	-5%	-9%	18µM*	-5
N=c1c(C(=O)NCc2ccco2)cc2c(=O)n3ccccc3nc2n1Cc1ccc(Cl)cc1	17	29	10µM*	2.3µM*	7.9µM*	-27
Cc1ccccc1-c1nc2ccccc2c(=O)n1/N=C/c1ccccc1[N+](=O)[O-]	7	-18	?	0%	3.2µM*	16
